# Experimental data published in publication PMC7862700, “An all-to-all approach to the identification of sequence-specific readers for epigenetic DNA modifications on cytosine”.
# Experiments:
# Test in all cases: DAPPL (digital affinity profiling via proximity ligation, sequencing); 10 mM Tris-HCl pH 7.5, 50 mM NaCl, 1 mM DTT, 4% glycerol, room temperature, 30 min; GST-TFs on glutathione beads, 16-mer random dsDNA library, 0.1% formaldehyde crosslink after washing; high values mean tight binding
# Conditions in all cases: protein: recombinant; tags: N-terminal GST; dsDNA, one strand shown
# ERF = molecular target: T1, ERF (Homo sapiens, UniProt P50548 1-548)
# T1 sequence: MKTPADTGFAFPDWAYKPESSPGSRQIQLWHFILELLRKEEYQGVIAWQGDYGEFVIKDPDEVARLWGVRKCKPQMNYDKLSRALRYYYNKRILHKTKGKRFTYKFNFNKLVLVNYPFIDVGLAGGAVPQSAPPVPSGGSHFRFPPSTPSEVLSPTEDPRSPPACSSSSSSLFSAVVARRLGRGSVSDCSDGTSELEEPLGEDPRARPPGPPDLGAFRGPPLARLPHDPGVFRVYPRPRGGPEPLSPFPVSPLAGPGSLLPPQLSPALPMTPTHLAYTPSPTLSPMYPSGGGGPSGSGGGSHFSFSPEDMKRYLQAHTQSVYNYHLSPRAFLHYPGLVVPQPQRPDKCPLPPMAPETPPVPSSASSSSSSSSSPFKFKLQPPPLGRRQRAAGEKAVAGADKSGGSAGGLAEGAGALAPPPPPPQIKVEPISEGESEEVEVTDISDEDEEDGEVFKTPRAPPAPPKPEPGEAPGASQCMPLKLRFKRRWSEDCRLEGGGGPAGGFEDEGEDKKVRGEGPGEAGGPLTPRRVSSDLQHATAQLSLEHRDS
# Summary of the method: (§1)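 Yeast served to express human transcription factors as GST fusions, which were then captured on glutathione beads and labelled with DNA barcodes. Pooled with a tag-only sample, they were incubated with 200 nmole of a 16-mer random double-stranded DNA library for 30 min at room temperature in Tris/NaCl/DTT/glycerol buffer, washed, crosslinked with 0.1% formaldehyde, ligated by proximity, amplified by PCR and sequenced. Dividing each hexamer's read frequency for a factor by its frequency for the tag-only sample gives the binding signal.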
# ETV3L = molecular target: T2, ETV3L (Homo sapiens, UniProt Q6ZN32 1-361)
# T2 sequence: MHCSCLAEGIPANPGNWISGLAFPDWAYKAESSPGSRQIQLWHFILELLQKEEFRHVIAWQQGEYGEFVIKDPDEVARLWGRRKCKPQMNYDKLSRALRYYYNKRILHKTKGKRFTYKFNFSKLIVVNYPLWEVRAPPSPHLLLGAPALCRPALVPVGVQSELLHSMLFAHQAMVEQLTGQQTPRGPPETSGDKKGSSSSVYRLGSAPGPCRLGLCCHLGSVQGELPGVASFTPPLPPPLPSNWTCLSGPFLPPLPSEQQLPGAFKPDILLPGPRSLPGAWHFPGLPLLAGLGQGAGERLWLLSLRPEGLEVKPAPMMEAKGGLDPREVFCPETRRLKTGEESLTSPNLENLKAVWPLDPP
# Summary of the method: as §1
# ETS2 = molecular target: T3, ETS2 (Homo sapiens, UniProt P15036 1-469)
# T3 sequence: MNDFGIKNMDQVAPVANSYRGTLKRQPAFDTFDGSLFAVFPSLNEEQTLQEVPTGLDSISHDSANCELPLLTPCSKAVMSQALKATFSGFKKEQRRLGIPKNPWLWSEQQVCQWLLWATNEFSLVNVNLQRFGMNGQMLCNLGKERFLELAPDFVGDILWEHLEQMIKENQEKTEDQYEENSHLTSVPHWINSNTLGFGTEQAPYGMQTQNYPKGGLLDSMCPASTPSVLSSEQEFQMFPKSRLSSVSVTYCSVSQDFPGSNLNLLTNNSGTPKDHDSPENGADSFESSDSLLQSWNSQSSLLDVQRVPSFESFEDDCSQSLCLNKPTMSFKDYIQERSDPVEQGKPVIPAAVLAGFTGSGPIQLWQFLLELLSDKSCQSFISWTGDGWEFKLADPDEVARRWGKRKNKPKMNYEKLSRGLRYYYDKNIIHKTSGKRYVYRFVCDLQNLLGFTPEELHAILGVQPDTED
# Summary of the method: as §1
# SPDEF = molecular target: T4, SPDEF (Homo sapiens, UniProt O95238 1-335)
# T4 sequence: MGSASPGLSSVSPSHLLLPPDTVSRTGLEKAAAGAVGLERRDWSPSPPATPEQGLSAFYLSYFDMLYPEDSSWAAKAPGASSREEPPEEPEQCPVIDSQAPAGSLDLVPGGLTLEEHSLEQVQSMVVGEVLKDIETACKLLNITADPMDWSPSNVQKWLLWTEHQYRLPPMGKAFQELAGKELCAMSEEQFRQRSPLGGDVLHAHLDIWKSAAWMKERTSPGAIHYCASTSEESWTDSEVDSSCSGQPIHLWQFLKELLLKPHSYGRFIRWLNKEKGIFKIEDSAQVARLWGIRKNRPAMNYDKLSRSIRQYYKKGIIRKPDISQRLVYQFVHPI
# Summary of the method: as §1
# ETV7 = molecular target: T5, ETV7 (Homo sapiens, UniProt Q9Y603 1-341)
# T5 sequence: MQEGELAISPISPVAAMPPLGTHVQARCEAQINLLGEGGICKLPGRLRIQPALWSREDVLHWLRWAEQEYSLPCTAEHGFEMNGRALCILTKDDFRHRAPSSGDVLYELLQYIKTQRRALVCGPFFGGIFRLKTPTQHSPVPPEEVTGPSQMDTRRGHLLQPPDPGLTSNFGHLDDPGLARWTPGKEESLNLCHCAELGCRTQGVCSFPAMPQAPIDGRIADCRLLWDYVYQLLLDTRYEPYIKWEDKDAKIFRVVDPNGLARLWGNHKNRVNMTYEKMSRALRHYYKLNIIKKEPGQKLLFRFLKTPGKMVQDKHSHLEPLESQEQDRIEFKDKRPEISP
# Summary of the method: as §1
# ELF5 = molecular target: T6, ELF5 (Homo sapiens, UniProt Q9UKW6-2 1-255)
# T6 sequence: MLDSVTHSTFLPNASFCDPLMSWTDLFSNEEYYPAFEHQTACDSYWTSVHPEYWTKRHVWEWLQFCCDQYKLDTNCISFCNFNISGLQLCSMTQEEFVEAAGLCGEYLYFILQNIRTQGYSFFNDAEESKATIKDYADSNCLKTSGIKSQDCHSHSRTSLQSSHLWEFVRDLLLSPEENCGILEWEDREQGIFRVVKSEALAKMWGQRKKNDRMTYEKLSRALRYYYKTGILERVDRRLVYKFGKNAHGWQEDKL
# Summary of the method: as §1
# ETV3 = molecular target: T7, ETV3 (Homo sapiens, UniProt P41162-2 1-143)
# T7 sequence: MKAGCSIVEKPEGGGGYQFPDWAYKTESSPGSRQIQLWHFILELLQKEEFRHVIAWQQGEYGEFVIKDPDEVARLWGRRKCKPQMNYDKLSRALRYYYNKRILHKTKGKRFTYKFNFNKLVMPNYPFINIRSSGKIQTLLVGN
# Summary of the method: as §1
# ETV6 = ETV6 (Homo sapiens, UniProt P41212 1-452)
# ETV6, sequence (P41212 whole entry): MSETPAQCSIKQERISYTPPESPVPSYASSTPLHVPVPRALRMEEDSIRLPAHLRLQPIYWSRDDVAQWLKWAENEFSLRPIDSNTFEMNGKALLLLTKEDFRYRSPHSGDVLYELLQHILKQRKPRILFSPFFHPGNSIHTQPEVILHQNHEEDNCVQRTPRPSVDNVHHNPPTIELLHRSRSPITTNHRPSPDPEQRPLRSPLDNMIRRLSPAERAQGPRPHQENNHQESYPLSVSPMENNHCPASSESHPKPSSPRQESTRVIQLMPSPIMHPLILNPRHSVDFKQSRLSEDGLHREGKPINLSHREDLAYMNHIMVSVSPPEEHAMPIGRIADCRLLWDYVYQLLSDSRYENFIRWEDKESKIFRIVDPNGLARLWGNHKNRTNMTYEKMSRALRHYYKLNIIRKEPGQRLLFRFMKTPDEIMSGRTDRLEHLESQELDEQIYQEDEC
# Summary of the method: as §1
Sequence,binding signal (ERF),binding signal (ETV3L),binding signal (ETS2),binding signal (SPDEF),binding signal (ETV7),binding signal (ELF5),binding signal (ETV3),binding signal (ETV6)
TACGTT,"1.3 fold enrichment (6-mer frequency, TF over GST control)","1.32 fold enrichment (6-mer frequency, TF over GST control)","1.21 fold enrichment (6-mer frequency, TF over GST control)","1.22 fold enrichment (6-mer frequency, TF over GST control)","1.34 fold enrichment (6-mer frequency, TF over GST control)","1.27 fold enrichment (6-mer frequency, TF over GST control)","1.27 fold enrichment (6-mer frequency, TF over GST control)","1.38 fold enrichment (6-mer frequency, TF over GST control)"
TGACGC,"1.34 fold enrichment (6-mer frequency, TF over GST control)","1.24 fold enrichment (6-mer frequency, TF over GST control)","1.12 fold enrichment (6-mer frequency, TF over GST control)","1.13 fold enrichment (6-mer frequency, TF over GST control)","1.13 fold enrichment (6-mer frequency, TF over GST control)","1.19 fold enrichment (6-mer frequency, TF over GST control)","1.15 fold enrichment (6-mer frequency, TF over GST control)","1.19 fold enrichment (6-mer frequency, TF over GST control)"
AGTGGC,"1.27 fold enrichment (6-mer frequency, TF over GST control)","1.15 fold enrichment (6-mer frequency, TF over GST control)","1.22 fold enrichment (6-mer frequency, TF over GST control)","1.1 fold enrichment (6-mer frequency, TF over GST control)","1.11 fold enrichment (6-mer frequency, TF over GST control)","1.22 fold enrichment (6-mer frequency, TF over GST control)","1.27 fold enrichment (6-mer frequency, TF over GST control)","1.27 fold enrichment (6-mer frequency, TF over GST control)"
CTACGT,"1.24 fold enrichment (6-mer frequency, TF over GST control)","1.29 fold enrichment (6-mer frequency, TF over GST control)","1.12 fold enrichment (6-mer frequency, TF over GST control)","1.12 fold enrichment (6-mer frequency, TF over GST control)","1.35 fold enrichment (6-mer frequency, TF over GST control)","1.27 fold enrichment (6-mer frequency, TF over GST control)","1.17 fold enrichment (6-mer frequency, TF over GST control)","1.42 fold enrichment (6-mer frequency, TF over GST control)"
GCCCTC,"1.26 fold enrichment (6-mer frequency, TF over GST control)","1.09 fold enrichment (6-mer frequency, TF over GST control)","1.24 fold enrichment (6-mer frequency, TF over GST control)","1.08 fold enrichment (6-mer frequency, TF over GST control)","1.22 fold enrichment (6-mer frequency, TF over GST control)","1.1 fold enrichment (6-mer frequency, TF over GST control)","1.17 fold enrichment (6-mer frequency, TF over GST control)","1.05 fold enrichment (6-mer frequency, TF over GST control)"
GATATT,"1.05 fold enrichment (6-mer frequency, TF over GST control)","1.12 fold enrichment (6-mer frequency, TF over GST control)","1.13 fold enrichment (6-mer frequency, TF over GST control)","1.26 fold enrichment (6-mer frequency, TF over GST control)","1.14 fold enrichment (6-mer frequency, TF over GST control)","1.25 fold enrichment (6-mer frequency, TF over GST control)","1.14 fold enrichment (6-mer frequency, TF over GST control)","1.17 fold enrichment (6-mer frequency, TF over GST control)"
TGCGGA,"1.14 fold enrichment (6-mer frequency, TF over GST control)","1.3 fold enrichment (6-mer frequency, TF over GST control)","1.35 fold enrichment (6-mer frequency, TF over GST control)","1.38 fold enrichment (6-mer frequency, TF over GST control)","1.22 fold enrichment (6-mer frequency, TF over GST control)","1.46 fold enrichment (6-mer frequency, TF over GST control)","1.54 fold enrichment (6-mer frequency, TF over GST control)","1.34 fold enrichment (6-mer frequency, TF over GST control)"
TATGCC,"1.16 fold enrichment (6-mer frequency, TF over GST control)","1.12 fold enrichment (6-mer frequency, TF over GST control)","1.21 fold enrichment (6-mer frequency, TF over GST control)","1.23 fold enrichment (6-mer frequency, TF over GST control)","1.19 fold enrichment (6-mer frequency, TF over GST control)","1.14 fold enrichment (6-mer frequency, TF over GST control)","1.17 fold enrichment (6-mer frequency, TF over GST control)","1.22 fold enrichment (6-mer frequency, TF over GST control)"
TTGCAA,"1.15 fold enrichment (6-mer frequency, TF over GST control)","1.19 fold enrichment (6-mer frequency, TF over GST control)","1.1 fold enrichment (6-mer frequency, TF over GST control)","1.25 fold enrichment (6-mer frequency, TF over GST control)","1.19 fold enrichment (6-mer frequency, TF over GST control)","1.12 fold enrichment (6-mer frequency, TF over GST control)","1.18 fold enrichment (6-mer frequency, TF over GST control)","1.16 fold enrichment (6-mer frequency, TF over GST control)"
